Assay results from the supplement of paper PMC10849652.
About 7,900 targets were measured; listed, in parts, are those with a hit and a random draw of the rest. About 0.6% of all pairs of compound and target were hits. Unmarked numbers belong to inactive results.

Experiments:
Assay in all cases: log2 fold change, soluble protein after heating vs DMSO (PISA); higher = thermal stabilisation; K562 cells, 10 uM, 30 min; active = over 0.2 and 3.5 SD of the protein, either way, in both replicates (recomputed)
[1] = compound: CC[C@@H]1C(=O)N(C)c2cnc(Nc3ccc(C(=O)NC4CCN(C)CC4)cc3OC)nc2N1C1CCCC1
How it was run: (§1)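 Quantification of soluble protein used TMTpro 16plex LC-MS/MS, with channel sums equalised. Samples were the supernatant after 21,000xg for 90 min of pooled aliquots from K562 cells (2×10^6 cells/mL) treated with 10 μM compound for 30 min, heated for 3 min over 48°C-58°C, and extracted in PBS with 0.5% NP-40 at 4°C. Values, from duplicates, describe thermal stability against control samples on a log2 fold-change scale.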

volasertib = compound: CC[C@@H]1C(=O)N(C)c2cnc(Nc3ccc(C(=O)N[C@H]4CC[C@H](N5CCN(CC6CC6)CC5)CC4)cc3OC)nc2N1C(C)C [volasertib]
How it was run: as §1

[2] = compound: CC[C@H](C)N1C=C(C2=C(C=C(C=C21)C3=CN=C(C=C3)N4CCNCC4)C(=O)NCC5=C(C=C(NC5=O)C)C)C
How it was run: as §1

epoxomicin = compound: CC[C@H](C)[C@@H](C(=O)N[C@@H]([C@@H](C)O)C(=O)N[C@@H](CC(C)C)C(=O)[C@]1(CO1)C)NC(=O)[C@H]([C@@H](C)CC)N(C)C(=O)C [epoxomicin]
How it was run: as §1

[3] = compound: CCn1c(C(=O)N(C2CC2)C2CC2)cc2c3c(ncn3C)c(Nc3cc(C)n(C)n3)nc21
How it was run: as §1

[4] = compound: CCn1cc(-c2ccnc3[nH]c(-c4cccc(CN(C)C)c4)cc23)c(-c2ccc(NC(=O)N(C)C)cc2)n1
How it was run: as §1

[5] = compound: CN(C)CC(=O)Nc1ccc2[nH]c(=O)c3ccccc3c2c1
How it was run: as §1

rosiglitazone = compound: CN(CCOC1=CC=C(C=C1)C[C@H]2C(=O)NC(=O)S2)C3=CC=CC=N3 (racemic) [rosiglitazone]
How it was run: as §1

[6] = compound: CN1C2=C(C3=C1C(=O)N(N=C3)CC4=CC(=CC=C4)N)SC(=C2)S(=O)C
How it was run: as §1

[7] = compound: CN1CCC(CNc2ccc3ncc(-c4cccc(OC(F)(F)F)c4)n3n2)CC1
How it was run: as §1

saracatinib = compound: CN1CCN(CCOc2cc(OC3CCOCC3)c3c(Nc4c(Cl)ccc5c4OCO5)ncnc3c2)CC1 [saracatinib]
How it was run: as §1

sotrastaurin = compound: CN1CCN(c2nc(C3=C(c4c[nH]c5ccccc45)C(=O)NC3=O)c3ccccc3n2)CC1 [sotrastaurin]
How it was run: as §1

alvocidib = compound: CN1CC[C@H](c2c(O)cc(O)c3c(=O)cc(-c4ccccc4Cl)oc23)[C@H](O)C1 [alvocidib]
How it was run: as §1

Tubastatin A = compound: CN1CCc2c(c3ccccc3n2Cc2ccc(C(=O)NO)cc2)C1 [Tubastatin A]
How it was run: as §1

[8] = compound: CNC(=O)C1=CC=CC=C1NC2=NC(=NC=C2Cl)NC3=C(C=C(C=C3)N4CCOCC4)OC
How it was run: as §1

defactinib = compound: CNC(=O)c1ccc(Nc2ncc(C(F)(F)F)c(NCc3nccnc3N(C)S(C)(=O)=O)n2)cc1 [defactinib]
How it was run: as §1

rucaparib = compound: CNCc1ccc(-c2[nH]c3cc(F)cc4c3c2CCNC4=O)cc1 [rucaparib]
How it was run: as §1

[9] = compound: CNc1nc(-c2ccc3c(N)n[nH]c3c2)cc(N2C[C@@H](C(=O)NC3CCCCC3)CC[C@H]2C)n1
How it was run: as §1

encorafenib = compound: COC(=O)N[C@@H](C)CNc1nccc(-c2cn(C(C)C)nc2-c2cc(Cl)cc(NS(C)(=O)=O)c2F)n1 [encorafenib]
How it was run: as §1

[10] = compound: COC(=O)[C@H](CCSC)NC(=O)C1=C(C=C(C=C1)NC[C@H](CS)N)C2=CC=CC=C2
How it was run: as §1

UniProt P24311, sequence (P24311 whole entry, looked up): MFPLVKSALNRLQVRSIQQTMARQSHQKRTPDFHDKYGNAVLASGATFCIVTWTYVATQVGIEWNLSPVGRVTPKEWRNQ
UniProt P51946, sequence (P51946 whole entry, looked up): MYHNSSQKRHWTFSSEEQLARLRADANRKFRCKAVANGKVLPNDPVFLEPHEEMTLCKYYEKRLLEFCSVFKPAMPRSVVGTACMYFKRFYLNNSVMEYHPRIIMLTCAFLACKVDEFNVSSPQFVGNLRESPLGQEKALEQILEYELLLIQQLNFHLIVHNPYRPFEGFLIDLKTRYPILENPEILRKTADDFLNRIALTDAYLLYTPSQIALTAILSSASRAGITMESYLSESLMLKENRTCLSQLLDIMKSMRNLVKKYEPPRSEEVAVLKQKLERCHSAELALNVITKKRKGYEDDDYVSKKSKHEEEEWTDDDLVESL
UniProt Q14839, sequence (Q14839 whole entry, looked up): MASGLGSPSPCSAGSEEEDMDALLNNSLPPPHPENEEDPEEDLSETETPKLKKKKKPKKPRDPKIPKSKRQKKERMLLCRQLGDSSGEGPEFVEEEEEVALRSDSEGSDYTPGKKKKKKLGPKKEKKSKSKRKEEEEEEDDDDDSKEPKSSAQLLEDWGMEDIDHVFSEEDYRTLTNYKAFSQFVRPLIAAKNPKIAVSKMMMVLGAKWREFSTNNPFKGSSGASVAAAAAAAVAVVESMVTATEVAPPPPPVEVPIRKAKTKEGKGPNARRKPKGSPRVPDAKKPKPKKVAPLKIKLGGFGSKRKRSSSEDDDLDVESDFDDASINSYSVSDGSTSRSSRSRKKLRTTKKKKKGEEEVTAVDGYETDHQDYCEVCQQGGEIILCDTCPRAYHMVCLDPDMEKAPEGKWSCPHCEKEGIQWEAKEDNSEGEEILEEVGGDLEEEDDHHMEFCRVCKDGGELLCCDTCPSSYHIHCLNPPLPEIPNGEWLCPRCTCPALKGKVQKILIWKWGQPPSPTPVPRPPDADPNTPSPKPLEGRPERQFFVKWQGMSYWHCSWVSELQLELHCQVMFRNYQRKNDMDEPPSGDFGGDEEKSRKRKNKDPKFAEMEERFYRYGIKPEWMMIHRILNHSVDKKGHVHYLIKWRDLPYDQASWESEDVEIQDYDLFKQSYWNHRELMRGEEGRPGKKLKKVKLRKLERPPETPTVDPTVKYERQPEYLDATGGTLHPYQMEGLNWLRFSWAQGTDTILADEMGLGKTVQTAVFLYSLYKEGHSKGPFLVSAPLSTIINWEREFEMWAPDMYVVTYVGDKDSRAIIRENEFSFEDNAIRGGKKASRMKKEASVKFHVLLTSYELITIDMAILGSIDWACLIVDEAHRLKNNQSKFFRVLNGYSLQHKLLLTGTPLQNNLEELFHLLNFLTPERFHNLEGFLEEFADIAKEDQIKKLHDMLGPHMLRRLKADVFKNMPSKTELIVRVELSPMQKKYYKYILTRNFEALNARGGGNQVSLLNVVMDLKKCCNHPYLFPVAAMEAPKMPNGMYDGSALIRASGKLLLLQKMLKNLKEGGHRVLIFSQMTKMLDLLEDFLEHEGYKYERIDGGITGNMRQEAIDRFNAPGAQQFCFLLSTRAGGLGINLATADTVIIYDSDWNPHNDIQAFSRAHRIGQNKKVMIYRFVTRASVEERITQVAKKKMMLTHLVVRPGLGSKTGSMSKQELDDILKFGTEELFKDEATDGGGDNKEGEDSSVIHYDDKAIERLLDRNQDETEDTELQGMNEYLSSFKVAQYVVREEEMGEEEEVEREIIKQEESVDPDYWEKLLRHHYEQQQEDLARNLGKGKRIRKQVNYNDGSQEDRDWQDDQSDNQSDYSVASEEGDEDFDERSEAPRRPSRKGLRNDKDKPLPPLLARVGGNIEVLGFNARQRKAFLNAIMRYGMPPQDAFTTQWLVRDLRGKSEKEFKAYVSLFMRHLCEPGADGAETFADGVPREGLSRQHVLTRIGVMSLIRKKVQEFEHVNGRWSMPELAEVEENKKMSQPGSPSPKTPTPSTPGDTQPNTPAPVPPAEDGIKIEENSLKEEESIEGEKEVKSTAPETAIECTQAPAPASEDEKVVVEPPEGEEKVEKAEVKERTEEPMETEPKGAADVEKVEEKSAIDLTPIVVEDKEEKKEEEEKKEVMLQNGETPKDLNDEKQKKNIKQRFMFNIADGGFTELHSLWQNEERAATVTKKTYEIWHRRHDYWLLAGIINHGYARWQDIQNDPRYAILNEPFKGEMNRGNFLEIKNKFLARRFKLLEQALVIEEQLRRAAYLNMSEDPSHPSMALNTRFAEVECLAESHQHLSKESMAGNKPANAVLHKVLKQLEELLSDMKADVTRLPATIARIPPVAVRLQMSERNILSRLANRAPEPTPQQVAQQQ
UniProt O43405, sequence (O43405 whole entry, looked up): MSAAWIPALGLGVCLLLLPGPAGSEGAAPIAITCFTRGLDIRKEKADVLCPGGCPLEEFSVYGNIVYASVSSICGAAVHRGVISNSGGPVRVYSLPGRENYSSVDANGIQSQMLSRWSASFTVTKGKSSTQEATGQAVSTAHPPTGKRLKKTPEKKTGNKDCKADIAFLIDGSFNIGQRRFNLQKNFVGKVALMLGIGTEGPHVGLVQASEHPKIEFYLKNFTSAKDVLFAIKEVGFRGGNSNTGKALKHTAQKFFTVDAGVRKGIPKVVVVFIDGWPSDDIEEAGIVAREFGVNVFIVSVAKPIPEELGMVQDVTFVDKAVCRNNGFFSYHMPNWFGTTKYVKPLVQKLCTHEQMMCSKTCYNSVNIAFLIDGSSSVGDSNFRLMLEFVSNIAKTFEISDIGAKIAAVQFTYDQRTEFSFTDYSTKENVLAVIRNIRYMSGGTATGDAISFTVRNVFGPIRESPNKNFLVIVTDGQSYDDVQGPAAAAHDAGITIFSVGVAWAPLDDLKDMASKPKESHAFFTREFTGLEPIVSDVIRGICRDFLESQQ
UniProt P51798, sequence (P51798 whole entry, looked up): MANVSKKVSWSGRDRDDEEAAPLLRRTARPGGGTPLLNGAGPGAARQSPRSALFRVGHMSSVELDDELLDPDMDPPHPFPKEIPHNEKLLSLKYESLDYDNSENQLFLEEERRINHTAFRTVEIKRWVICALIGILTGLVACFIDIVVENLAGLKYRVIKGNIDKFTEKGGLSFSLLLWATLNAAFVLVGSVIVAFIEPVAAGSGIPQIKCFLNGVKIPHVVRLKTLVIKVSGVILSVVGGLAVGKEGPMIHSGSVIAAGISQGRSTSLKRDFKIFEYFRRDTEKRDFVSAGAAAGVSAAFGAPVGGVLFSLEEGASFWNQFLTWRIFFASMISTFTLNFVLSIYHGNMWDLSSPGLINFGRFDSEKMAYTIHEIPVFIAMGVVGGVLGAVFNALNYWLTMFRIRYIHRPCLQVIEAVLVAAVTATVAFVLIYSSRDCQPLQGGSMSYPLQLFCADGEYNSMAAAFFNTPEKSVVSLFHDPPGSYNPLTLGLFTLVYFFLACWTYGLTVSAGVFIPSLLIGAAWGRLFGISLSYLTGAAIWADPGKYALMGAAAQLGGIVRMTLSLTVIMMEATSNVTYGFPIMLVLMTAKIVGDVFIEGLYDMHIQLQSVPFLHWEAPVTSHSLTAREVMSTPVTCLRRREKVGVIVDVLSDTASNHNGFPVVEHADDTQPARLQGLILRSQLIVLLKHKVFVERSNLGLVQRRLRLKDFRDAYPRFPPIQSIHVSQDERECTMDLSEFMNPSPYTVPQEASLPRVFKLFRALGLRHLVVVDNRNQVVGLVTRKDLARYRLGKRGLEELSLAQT
UniProt O76031, sequence (O76031 whole entry, looked up): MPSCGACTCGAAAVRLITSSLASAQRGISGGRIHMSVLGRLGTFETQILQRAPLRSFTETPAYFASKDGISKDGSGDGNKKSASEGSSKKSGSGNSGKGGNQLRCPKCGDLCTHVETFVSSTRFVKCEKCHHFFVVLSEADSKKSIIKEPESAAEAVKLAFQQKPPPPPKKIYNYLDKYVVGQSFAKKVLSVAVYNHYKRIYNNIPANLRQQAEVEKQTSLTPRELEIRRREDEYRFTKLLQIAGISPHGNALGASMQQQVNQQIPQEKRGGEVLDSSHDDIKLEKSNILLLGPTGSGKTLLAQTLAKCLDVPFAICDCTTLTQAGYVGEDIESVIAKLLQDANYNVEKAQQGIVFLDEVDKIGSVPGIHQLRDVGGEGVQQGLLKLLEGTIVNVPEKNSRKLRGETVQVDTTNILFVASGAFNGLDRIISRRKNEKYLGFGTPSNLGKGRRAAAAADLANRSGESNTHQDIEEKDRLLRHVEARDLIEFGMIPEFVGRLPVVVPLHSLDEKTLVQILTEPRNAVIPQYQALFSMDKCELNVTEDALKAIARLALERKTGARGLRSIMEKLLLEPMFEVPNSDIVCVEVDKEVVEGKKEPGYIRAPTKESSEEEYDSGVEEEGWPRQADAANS

Row | Target | log2 fold change [1] | log2 fold change (volasertib) | log2 fold change [2] | log2 fold change (epoxomicin) | log2 fold change [3] | log2 fold change [4] | log2 fold change [5] | log2 fold change (rosiglitazone) | log2 fold change [6] | log2 fold change [7] | log2 fold change (saracatinib) | log2 fold change (sotrastaurin) | log2 fold change (alvocidib) | log2 fold change (Tubastatin A) | log2 fold change [8] | log2 fold change (defactinib) | log2 fold change (rucaparib) | log2 fold change [9] | log2 fold change (encorafenib) | log2 fold change [10]
1 | C4A (UniProt P0C0L4) | -0.147 | -0.216 | -0.048 | -0.316 | -0.079 | 0.197 | 0 | 0.154 | 0.223 | -0.32 | 0.108 | 0.268 | 0.052 | -0.039 | -0.021 | 0.072 | -0.075 | -0.188 | -0.047 | -0.039
2 | CLCN7 (UniProt P51798) | -0.338 (active) | -0.297 | 0.031 | -0.001 | -0.022 | -0.047 | -0.01 | 0.049 | 0.009 | -1.05 (active) | 0.004 | -0.112 | 0.007 | -0.071 | 0.044 | 0.025 | -0.052 | -0.156 | 0.151 | -0.04
3 | COCH (UniProt O43405) | 0.117 | -0.08 | -0.065 | -0.153 | 0.054 | 0.075 | -0.127 | -0.056 | 0.007 | 0.076 | 0.126 | 0.01 | 0.029 | -0.036 | 0.031 | 0.1 | 0.011 | -0.139 | -0.074 | 0.05
4 | CHD4 isoform 2 (UniProt Q14839) | -0.124 | -0.382 | 0.158 | 0.069 | -0.051 | 0.098 | 0.048 | 0.058 | 0.1 | -0.073 | -0.006 | -0.25 | -0.135 | 0.03 | 0 | -0.247 | 0.043 | 0.041 | 0.133 | 0.017
5 | CCNH (UniProt P51946) | -0.034 | -0.028 | 0.021 | -0.024 | -0.004 | 0.046 | -0.019 | -0.001 | -0.069 | 0.005 | 0.094 | -0.019 | -0.014 | -0.001 | -0.037 | -0.037 | 0.036 | -0.044 | -0.031 | 0.033
6 | COX7B (UniProt P24311) | -0.011 | 0.024 | -0.052 | 0.023 | 0.065 | -0.035 | 0.04 | -0.033 | 0.015 | 0.323 (active) | 0.174 | 0.058 | 0.026 | -0.087 | 0.059 | 0 | -0.02 | -0.049 | -0.036 | -0.073
7 | CLPX (UniProt O76031) | 0.039 | 0.192 | -0.06 | -0.019 | -0.03 | -0.022 | 0.026 | -0.009 | -0.01 | 0.072 | 0.014 | 0.014 | 0.039 | 0.025 | -0.016 | -0.027 | 0.034 | -0.038 | -0.013 | -0.01
8 | CDC42BPB (UniProt Q9Y5S2) | 0.171 | 0.051 | -0.105 | -0.065 | 0.008 | 0.062 | 0.046 | 0.049 | 0.048 | -0.195 | -0.089 | -0.152 | 0.009 | 0.055 | 0.021 | -0.119 | 0.146 | -0.046 | -0.029 | -0.032
